Results on 18 compounds are retold here after PubChem BioAssay (EPA / NIEHS).

Where “and” joins values, the source holds several entries; their conditions need not be identical. Equal values may be shown once. Calls of active or inactive are those of the source. Rule for the calls: active = hit-call score of the fitted dose curve at least 0.9, where 1 is the maximum; inactive = score below 0.9.

Chain of Cytochrome P450 2C18 (Homo sapiens) (P33260 whole entry, looked up): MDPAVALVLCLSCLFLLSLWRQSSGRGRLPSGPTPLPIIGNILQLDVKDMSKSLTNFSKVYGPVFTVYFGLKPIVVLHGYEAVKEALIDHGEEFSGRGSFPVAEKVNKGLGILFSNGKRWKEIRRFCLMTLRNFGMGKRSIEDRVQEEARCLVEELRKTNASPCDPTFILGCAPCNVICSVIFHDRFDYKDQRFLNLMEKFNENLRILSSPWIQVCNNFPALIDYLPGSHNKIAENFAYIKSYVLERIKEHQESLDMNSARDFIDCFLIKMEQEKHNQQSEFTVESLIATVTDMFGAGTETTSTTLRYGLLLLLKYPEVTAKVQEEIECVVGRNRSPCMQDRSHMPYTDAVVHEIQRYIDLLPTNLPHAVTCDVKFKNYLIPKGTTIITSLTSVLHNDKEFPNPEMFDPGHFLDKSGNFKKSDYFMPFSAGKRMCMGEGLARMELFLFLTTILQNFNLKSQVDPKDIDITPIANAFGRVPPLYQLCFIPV

The test addresses Cytochrome P450 2C18 (Homo sapiens) (UniProt P33260). Briefly: NVS_ADME_hCYP2C18: NovaScreen (NVS) CYP450-related Enzyme Activity (ADME) Assay for human CYP2C18 (AID 2283103). As for the experimental part:
NVS_ADME_hCYP2C18 is a biochemical, single-readout assay that uses extracted gene-proteins in a cell-free assay. Measurements were taken 0.5 hour after chemical dosing in a 96-well plate.NVS_ADME_hCYP2C18 is one of one assay component(s) measured or calculated from the NVS_ADME_hCYP2C18 assay. It is designed to make measurements of enzyme activity, a form of enzyme reporter, as detected with fluorescence intensity signals by Fluorescence technology.Data from the assay component NVS_ADME_hCYP2C18 was analyzed into 1 assay endpoint. This assay endpoint, NVS_ADME_hCYP2C18, was analyzed in the positive analysis fitting direction relative to Acetonitrile as the negative control and baseline of activity. Using a type of enzyme reporter, loss-of-signal activity can be used to understand changes in the enzymatic activity as they relate to the gene CYP2C18. Furthermore, this assay endpoint can be referred to as a primary readout, because this assay has produced multiple assay endpoints where this one serves a enzymatic activity function. To generalize the intended target to other relatable targets, this assay endpoint is annotated to the cyp intended target family, where the subfamily is xenobiotic metabolism.
Binding assays used specific radioligands (tritiated, iodinated) with non-radioactive competitive displacement ligands in agonist or antagonist protocols (as indicated) and various reference compounds and inhibitors to titrate specific binding to receptors and transporters. Most enzyme assays (CYPs, kinases, phosphatases, proteases, HDACs) used recombinant protein and specific substrates (fluorescence mostly, some colorimetric and radioactive) and inhibitors, followed by a biochemical separation of substrate and product. All assays for the biochemical HTS were initially run in duplicate at a single concentration (10 uM for CYP450 assays and 25 uM for all others). Assay-chemical combinations meeting a pre-defined threshold (e.g., 30% inhibition and other criteria defined below) were then run in singleton concentration-response format with maximum concentration of 20 uM for CYPs and 50 uM for all others. Each assay was run with positive and negative controls, and concurrent controls on every plate. The follow-up (secondary) screen tested active chemical-pairs in concentration series, as well as a few additional assays not tested in the primary screen, some selected negative inactives, and several cases re-run in the concentration series for confirmatory purposes.
Consider `COP(=S)(OC)Oc1nc(Cl)c(Cl)cc1Cl`, for which the compound was classed as inactive.

On to `CCCCNC(=O)OCC#CI`, for which the AC50 (usually the concentration giving half of the maximal activity seen) was 2.41 µM (active) and 4.8 µM (active).

Regarding `CO/C=C(/C(=O)OC)c1ccccc1Oc1cc(Oc2ccccc2C#N)ncn1`, the AC50 was 5.5 µM (active). Turning to `Cc1ccc(-c2c(Cl)nc(C#N)n2S(=O)(=O)N(C)C)cc1`, the AC50 is 10 µM (active). `CCOP(=S)(OCC)SCn1c(=O)oc2cc(Cl)ccc21`: the AC50 was 1.46 µM (active).

As to `CCCN(CCC)c1c([N+](=O)[O-])cc(S(N)(=O)=O)cc1[N+](=O)[O-]`, the AC50 was 2.71 µM (active). Turning to `CN(C)C(=S)SSC(=S)N(C)C`, the AC50 is 2.26 µM (active). Same read-out and setting: for `C#CCOS(=O)OC1CCCCC1Oc1ccc(C(C)(C)C)cc1` (stereo not drawn) the value was 10 µM (active).

On to `CCOC(=O)CC(SP(=S)(OC)OC)C(=O)OCC` (stereo not drawn), for which the AC50 is 0.459 µM (active). Take `COC(=O)N(OC)c1ccccc1COc1ccn(-c2ccc(Cl)cc2)n1`: the AC50 was 0.784 µM (active). Same read-out and setting: for `CCCC1COC(Cn2cncn2)(c2ccc(Cl)cc2Cl)O1` (stereo not drawn) the value was 2.15 µM (active). On to `COc1ccc(C(c2ccc(OC)cc2)C(Cl)(Cl)Cl)cc1`, for which the AC50 was 4.6 µM (active). In the case of `CC1COC(Cn2cncn2)(c2ccc(Oc3ccc(Cl)cc3)cc2Cl)O1` (stereo not drawn), the AC50 was 1.07 µM (active).

`OC(c1ccc(Cl)cc1)(c1cncnc1)c1ccccc1Cl` (stereo not drawn): the concentration at half-maximal activity (AC50) was 6.02 µM (active). With `CCCCC(CC)COC(=O)c1ccccc1C(=O)OCC(CC)CCCC` (stereo not drawn), the call was inactive. Regarding `CCOC(=O)C(Cl)Cc1cc(-n2nc(C)n(C(F)F)c2=O)c(F)cc1Cl` (stereo not drawn), the compound was classed as inactive. `CNC(=S)S`: the call was inactive. As for `N#CC(CCc1ccc(Cl)cc1)(Cn1cncn1)c1ccccc1` (stereo not drawn), the half-maximal activity concentration (AC50) was 0.428 µM (active).
